Results published in PubChem BioAssay.
Calls of active or inactive are those of the source. Unless noted, no rule for the calls is given here.

Columns and labels:
[1] = compounds binding Alexa647 anti-His antibody – biochemical, small-molecule microarray, 635 nm fluorescence, artefact control for SMM control protein annotation, primary screen (AID 1128); conditions: higher = more signal;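 also: score merges feature fluorescence with signal-to-noise for each printed compound spot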
[2] = tested on: Human papillomavirus type 1a E7 protein (residues 1-88); test: HPV1a E7 small-molecule binders, primary screen, biochemical, small-molecule microarray, residues 1-88, 635 nm (AID 1129); conditions: small-molecule microarray binding, fluorescence 635 nm; higher = more signal
[3] = molecular target: Focal adhesion kinase 1 (Homo sapiens) (UniProt Q05397); test: PTK2 protein binding on printed compound slides – biochemical, small-molecule microarray, 635/667 nm fluorescence, BSA, DTT, primary screen (AID 1130); conditions: 635 nm fluorescence, higher = more signal;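 also: composite of spot emission at 667 nm and signal to noise over triplicate slides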
Chain of Focal adhesion kinase 1 (Homo sapiens) (Q05397 whole entry, looked up): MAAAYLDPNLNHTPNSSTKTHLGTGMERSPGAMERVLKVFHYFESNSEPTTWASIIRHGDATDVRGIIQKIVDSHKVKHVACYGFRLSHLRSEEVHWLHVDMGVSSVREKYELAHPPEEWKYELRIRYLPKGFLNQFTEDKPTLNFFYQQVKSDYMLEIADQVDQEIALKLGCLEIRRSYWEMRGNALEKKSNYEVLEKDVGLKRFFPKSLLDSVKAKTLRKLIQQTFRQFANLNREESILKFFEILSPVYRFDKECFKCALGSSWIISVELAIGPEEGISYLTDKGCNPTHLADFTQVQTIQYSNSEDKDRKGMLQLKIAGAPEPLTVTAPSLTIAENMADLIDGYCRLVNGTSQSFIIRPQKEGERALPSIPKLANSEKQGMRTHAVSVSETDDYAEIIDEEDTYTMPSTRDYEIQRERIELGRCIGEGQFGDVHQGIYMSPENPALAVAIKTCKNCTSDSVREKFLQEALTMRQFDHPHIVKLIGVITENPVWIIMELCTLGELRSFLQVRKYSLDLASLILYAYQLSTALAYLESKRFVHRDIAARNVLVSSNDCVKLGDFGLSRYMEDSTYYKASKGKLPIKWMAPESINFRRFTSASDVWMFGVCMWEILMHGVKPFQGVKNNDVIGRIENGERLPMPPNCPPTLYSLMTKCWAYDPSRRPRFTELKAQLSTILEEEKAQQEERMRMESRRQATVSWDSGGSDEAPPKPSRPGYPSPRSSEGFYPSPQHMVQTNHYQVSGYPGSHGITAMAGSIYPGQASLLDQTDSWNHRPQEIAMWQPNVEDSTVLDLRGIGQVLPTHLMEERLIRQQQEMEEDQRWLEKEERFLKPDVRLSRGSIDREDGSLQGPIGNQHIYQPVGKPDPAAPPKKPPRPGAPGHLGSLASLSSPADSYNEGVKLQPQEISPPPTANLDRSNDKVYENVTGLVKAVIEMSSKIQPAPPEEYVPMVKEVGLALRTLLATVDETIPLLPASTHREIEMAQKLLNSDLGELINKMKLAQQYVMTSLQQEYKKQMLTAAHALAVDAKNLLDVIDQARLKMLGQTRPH

[4] = tested on: Fibrinogen (Alexa647-labelled); test: Alexa647-fibrinogen binding to printed small molecules – biochemical, small-molecule microarray, 635/667 nm fluorescence, artefact control for SMM control-protein annotation, profiling panel (AID 1131); conditions: fibrinogen-A647 binding fluorescence, higher = more signal;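 also: z-score merges 667 nm fluorescence with per-spot signal-to-noise over triplicate slides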
[5] = molecular target: Follistatin (Homo sapiens) (UniProt P19883); test: FST protein binding to printed compounds – biochemical, small-molecule microarray, 635/667 nm fluorescence, primary screen (AID 1132); conditions: 635 nm fluorescence, higher = more signal
Chain of Follistatin (Homo sapiens) (P19883 whole entry, looked up): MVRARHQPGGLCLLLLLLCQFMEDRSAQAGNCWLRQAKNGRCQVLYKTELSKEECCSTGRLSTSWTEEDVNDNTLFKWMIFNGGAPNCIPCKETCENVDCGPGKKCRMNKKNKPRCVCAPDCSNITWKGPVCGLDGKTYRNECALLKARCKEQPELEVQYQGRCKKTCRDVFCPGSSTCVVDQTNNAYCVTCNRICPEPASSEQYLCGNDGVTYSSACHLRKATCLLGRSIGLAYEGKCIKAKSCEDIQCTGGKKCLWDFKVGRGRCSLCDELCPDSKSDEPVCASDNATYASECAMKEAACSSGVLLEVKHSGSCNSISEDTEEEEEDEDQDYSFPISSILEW

[6] = molecular target: Fibroblast growth factor 2 (Homo sapiens) (UniProt P09038); test: basic fibroblast growth factor binding to printed compounds – biochemical, small-molecule microarray, 635/667 nm fluorescence, primary screen (AID 1133); conditions: FGF2, fluorescence 635/667, higher = more signal
Chain of Fibroblast growth factor 2 (Homo sapiens) (P09038 whole entry, looked up): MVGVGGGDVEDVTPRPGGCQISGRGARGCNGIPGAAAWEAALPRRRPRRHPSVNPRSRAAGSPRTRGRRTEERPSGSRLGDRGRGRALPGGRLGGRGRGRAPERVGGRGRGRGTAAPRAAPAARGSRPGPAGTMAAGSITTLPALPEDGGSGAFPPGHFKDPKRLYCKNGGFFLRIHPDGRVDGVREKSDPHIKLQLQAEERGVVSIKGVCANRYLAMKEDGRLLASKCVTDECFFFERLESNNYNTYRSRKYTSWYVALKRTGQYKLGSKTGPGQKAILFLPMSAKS

[7] = JC-1 mitochondrial potential readout, lung cancer cells – cell-based, A549, JC-1 fluorescence, basal, 24 h, 100 nL, profiling panel (AID 1138); conditions: higher = more signal;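 also: A549 lung adenocarcinoma cells under basal conditions with no added stimulus; test concentration not given here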
Lefty1 = Lefty1 protein binding to printed compounds – biochemical, small-molecule microarray, 635/667 nm fluorescence, primary screen (AID 1139); conditions: fluorescence 635/667, higher = more signal
[8] = tested on: wheat germ agglutinin (Triticum aestivum), Alexa647-labelled; test: Alexa647-WGA lectin binding to printed small molecules – biochemical, small-molecule microarray, 635/667 nm fluorescence, artefact control for SMM control-protein annotation, profiling panel (AID 1140); conditions: WGA-A647 binding, 635 nm fluorescence, higher = more signal;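 also: score merges 667 nm feature emission with signal to noise over triplicate slides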
[9] = molecular target: Luciferin 4-monooxygenase (Photinus pyralis) (UniProt P08659); test: inhibition of purified Photinus pyralis luciferase – biochemical, luminescence, purified enzyme, 2006 set, primary screen (AID 1141); conditions: purified firefly luciferase, SteadyGlo luminescence, 30 min; higher = more signal, called active from +8 up or from −8 down;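 also: cell-free assay with purified firefly luciferase at 100 ng per well in PBS; test concentration not given here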
Chain of Luciferin 4-monooxygenase (Photinus pyralis) (P08659 whole entry, looked up): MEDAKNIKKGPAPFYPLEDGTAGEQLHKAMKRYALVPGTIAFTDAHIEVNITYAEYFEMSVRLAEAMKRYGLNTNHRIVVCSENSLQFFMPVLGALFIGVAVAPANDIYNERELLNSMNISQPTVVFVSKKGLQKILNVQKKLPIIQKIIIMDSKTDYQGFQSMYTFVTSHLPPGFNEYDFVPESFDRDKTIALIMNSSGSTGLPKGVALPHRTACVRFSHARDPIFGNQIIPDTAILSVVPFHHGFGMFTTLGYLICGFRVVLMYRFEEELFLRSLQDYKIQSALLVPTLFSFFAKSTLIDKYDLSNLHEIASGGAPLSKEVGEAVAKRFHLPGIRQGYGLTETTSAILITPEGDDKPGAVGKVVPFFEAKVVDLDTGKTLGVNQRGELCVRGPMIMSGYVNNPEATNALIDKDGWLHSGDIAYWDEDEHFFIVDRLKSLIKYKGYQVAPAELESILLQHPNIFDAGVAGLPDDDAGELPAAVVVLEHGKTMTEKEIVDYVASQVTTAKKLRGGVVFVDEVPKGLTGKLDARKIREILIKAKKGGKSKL

[10] = tested on: Wnt5a (protein binding on small-molecule microarray); test: small molecules binding Wnt5a protein – biophysical, small-molecule microarray, 635/667 nm fluorescence, primary screen (AID 1142); conditions: 635 nm fluorescence, higher = more signal;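 also: fluorescence read at 667 nm with signal to noise per printed feature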
[11] = ATP-based viability of Huh7 replicon cells – cell-based, CellTiter-Glo luminescence, basal, 48 h, cytotoxicity control for HCV replication inhibitor project, primary screen (AID 1143); conditions: higher = more signal, called active from +8 up or from −8 down;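 also: Huh7 hepatoma cells carrying a hepatitis C replication reporter with no stimulus; test concentration not given here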
[12] = Pseudomonas biofilm growth suppression – PAO1 strain, BacTiter-Glo luminescence, LB-PBS, primary screen (AID 1144); conditions: P. aeruginosa PAO1 biofilm, 12 h, higher = more signal
[13] = basal CRE-LacZ reporter activity in PC12 – cell-based, unstimulated, primary screen (AID 1145); conditions: no forskolin, luminescence, 4.5 h, higher = more signal, called active from +8 up or from −8 down
[14] = forskolin-driven CRE-LacZ activity in PC12 – cell-based, CRE-LacZ reporter, forskolin-stimulated, primary screen (AID 1146); conditions: luminescence, 4.5 h, higher = more signal, called active from +8 up or from −8 down;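 also: PC12 cells with 6xCRE LacZ reporter stimulated by forskolin 10 µM; beta-galactosidase reporter signal reflecting CREB driven transcription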
[15] = molecular target: Streptavidin (Streptomyces avidinii) (UniProt P22629); test: compounds binding control protein streptavidin – biophysical, small-molecule microarray, 635/667 nm fluorescence, artefact control for SMM compound annotation, primary screen (AID 1147); conditions: higher = more signal;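 also: signal reflects streptavidin binding to arrayed compounds as a control protein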
Chain of Streptavidin (Streptomyces avidinii) (P22629 whole entry, looked up): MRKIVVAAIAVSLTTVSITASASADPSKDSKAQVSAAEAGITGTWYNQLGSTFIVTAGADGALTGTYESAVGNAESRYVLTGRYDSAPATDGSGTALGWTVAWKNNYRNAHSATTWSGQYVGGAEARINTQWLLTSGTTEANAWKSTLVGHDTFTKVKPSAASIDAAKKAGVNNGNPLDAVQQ

[16] = probe aInhba binding on compound microarray – biochemical, small-molecule microarray, 635/667 nm fluorescence, primary screen (AID 1148); conditions: higher = more signal;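 also: score merges 667nm spot fluorescence with signal-to-noise for antibody binding to printed compounds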
Torsin-1A (Homo sapiens) [17] = molecular target: Torsin-1A (Homo sapiens) (UniProt O14656); test: TOR1A wild-type binding on microarray – cell lysate, small-molecule microarray, lysate, 635/667 nm, primary screen (AID 1149); conditions: COS7 hTOR1A-WT lysate, 635 nm fluorescence, higher = more signal
Chain of Torsin-1A (Homo sapiens) (O14656 whole entry, looked up): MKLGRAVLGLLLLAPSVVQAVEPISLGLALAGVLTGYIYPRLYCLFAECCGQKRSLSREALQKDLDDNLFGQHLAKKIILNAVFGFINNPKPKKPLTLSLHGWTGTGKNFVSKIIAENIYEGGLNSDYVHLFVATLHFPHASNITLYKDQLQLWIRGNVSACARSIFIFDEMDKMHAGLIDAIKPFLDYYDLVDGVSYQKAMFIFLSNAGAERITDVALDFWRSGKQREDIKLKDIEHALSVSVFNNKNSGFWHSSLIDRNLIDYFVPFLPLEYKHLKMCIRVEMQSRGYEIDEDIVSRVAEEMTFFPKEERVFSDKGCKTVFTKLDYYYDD

Torsin-1A (Homo sapiens) [18] = molecular target: Torsin-1A (Homo sapiens) (UniProt O14656); test: torsin A mutant lysate binding on microarrays – cell lysate, small-molecule microarray, COS7 lysate, 635/667 nm fluorescence, primary screen (AID 1150); conditions: COS7 hTOR1A mutant lysate, 635 nm fluorescence, higher = more signal;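 also: score pools 667 nm emission and signal to noise measuring lysate protein binding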
[19] = tested on: Sonic hedgehog protein (Shh); test: Sonic hedgehog microarray binding compounds – biochemical, small-molecule microarray, 635/667 nm fluorescence, primary screen (AID 1151); conditions: 635 nm fluorescence, higher = more signal;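 also: Shh protein binding to compounds spotted on small-molecule microarray slides; score combines spot fluorescence intensity with signal-to-noise across triplicate slides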

SMILES: COc1ccc(C#Cc2ccc3c(c2)[C@]2(C(=O)N3)[C@H](c3ccc(O)cc3)N3[C@H](c4ccccc4)[C@H](c4ccccc4)OC(=O)[C@H]3[C@@H]2C(=O)N2CCCCCCC2)cc1
- composite z-score [1]: 0.477
- composite z-score [2]: 1.22
- composite z-score [3]: 0.75
- composite z-score [4]: 0.702
- composite z-score [5]: 1.49
- composite z-score [6]: 1.02
- z-score [7]: -0.067
- composite z-score (Lefty1): 1.61
- composite z-score [8]: 1.35
- z-score [9]: -1.78 (inactive)
- composite z-score [10]: 1.12
- z-score [11]: -3.96 (inactive)
- z-score [12]: -1.42 (inactive)
- z-score [13]: 0.0653 (inactive)
- z-score [14]: -0.648 (inactive)
- composite z-score [15]: 1.9
- composite z-score [16]: 1.43
- composite z-score (Torsin-1A (Homo sapiens) [17]): 1.55
- composite z-score (Torsin-1A (Homo sapiens) [18]): 1.43
- composite z-score [19]: 2.09

SMILES: C#CCN(C(/C=C/c1ccccc1)CO)C(C(=O)O)c1ccccc1 (stereo not given)
- composite z-score [1]: -0.375
- composite z-score [2]: -1.19
- composite z-score [3]: 0.492
- composite z-score [4]: 0.116
- composite z-score [5]: -0.523
- composite z-score [6]: -0.354
- z-score [7]: -1.04
- composite z-score (Lefty1): -0.346
- composite z-score [8]: -0.0819
- z-score [9]: -0.104 (inactive)
- composite z-score [10]: 0.0265
- z-score [11]: -3.59 (inactive)
- z-score [12]: 1.13 (inactive)
- z-score [13]: -0.0487 (inactive)
- z-score [14]: -0.53 (inactive)
- composite z-score [15]: 0.18
- composite z-score [16]: 0.0391
- composite z-score (Torsin-1A (Homo sapiens) [17]): -0.407
- composite z-score (Torsin-1A (Homo sapiens) [18]): -0.959
- composite z-score [19]: -0.514

SMILES: CS(=O)(=O)CCOC(=O)C1=CC(c2ccc(CO)cc2)=CC(C2CC2)N(Cc2cc3c(cc2Br)OCO3)C=C1C(=O)OCCS(C)(=O)=O (stereo not given)
- composite z-score [1]: 1.92
- composite z-score [2]: 1.21
- composite z-score [3]: 0.608
- composite z-score [4]: 0.896
- composite z-score [5]: 0.678
- composite z-score [6]: 0.763
- z-score [7]: 2.44
- composite z-score (Lefty1): 1.09
- composite z-score [8]: 0.953
- z-score [9]: -1.51 (inactive)
- composite z-score [10]: 0.377
- z-score [11]: -3.38 (inactive)
- z-score [12]: -0.992 (inactive)
- z-score [13]: 5.81 (inactive)
- z-score [14]: -2.41 (inactive)
- composite z-score [15]: 1.54
- composite z-score [16]: -0.0645
- composite z-score (Torsin-1A (Homo sapiens) [17]): 0.0194
- composite z-score (Torsin-1A (Homo sapiens) [18]): 1.45
- composite z-score [19]: 0.595

SMILES: COCCCNC(=O)[C@@]1(c2ccc([N+](=O)[O-])cc2)CC(=O)N(CC23CC4CC(CC(C4)C2)C3)[C@@H]1c1ccc(CO)cc1
- composite z-score [1]: 0.344
- composite z-score [2]: 1.18
- composite z-score [3]: 0.745
- composite z-score [4]: 0.799
- composite z-score [5]: 1.27
- composite z-score [6]: 1.62
- z-score [7]: 0.846
- composite z-score (Lefty1): 0.983
- composite z-score [8]: 0.203
- z-score [9]: 0.183 (inactive)
- composite z-score [10]: 0.459
- z-score [11]: -4.39 (inactive)
- z-score [12]: -1.51 (inactive)
- z-score [13]: -0.179 (inactive)
- z-score [14]: -0.284 (inactive)
- composite z-score [15]: 0.0765
- composite z-score [16]: -0.0018
- composite z-score (Torsin-1A (Homo sapiens) [17]): 1.02
- composite z-score (Torsin-1A (Homo sapiens) [18]): 0.894
- composite z-score [19]: 2.13

SMILES: CCOC(=O)C1=C[C@@H](CC)N(S(=O)(=O)c2ccc(C)cc2)[C@H]1c1ccccc1
- composite z-score [1]: 0.862
- composite z-score [2]: 1.21
- composite z-score [3]: 1.33
- composite z-score [4]: 0.928
- composite z-score [5]: 0.431
- composite z-score [6]: 0.261
- z-score [7]: 2.94
- composite z-score (Lefty1): 0.0048
- composite z-score [8]: 0.749
- z-score [9]: 2.12 (inactive)
- composite z-score [10]: 0.214
- z-score [11]: -3.47 (inactive)
- z-score [12]: -0.0903 (inactive)
- z-score [13]: 0.22 (inactive)
- z-score [14]: -0.55 (inactive)
- composite z-score [15]: 1.09
- composite z-score [16]: 0.226
- composite z-score (Torsin-1A (Homo sapiens) [17]): 0.391
- composite z-score (Torsin-1A (Homo sapiens) [18]): 0.637
- composite z-score [19]: 0.0552
